Only some compounds are listed: those with a hit (about 19% of all), similar ones and a draw of the others.
TDP1 cell noCPT: qHTS for Inhibitors of human tyrosyl-DNA phosphodiesterase 1 (TDP1): qHTS in cells in absence of CPT; DT40 Tdp1-/- hTDP1 cells, no CPT, ATP luminescence, 48 h; Potency, µM (top dose mostly 46.2 µM), for the others: at the top dose activity change, negative = growth inhibition, actives largely listed as inhibitors; 15% of 420,000 active; AID 686978, 2013; also: potency is read from the fitted curve at half-maximal effect; % is scaled to controls: 0 for no effect and ±100 for the full control effect; nearly all actives have a fitted effect of over 55% in size
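Growth kinetics read by CellTiter-Glo luminescence after ≥48 hr at 37 °C. Cells: DT40 Tdp1-/- stably carrying human TDP1, 400 per well, compound exposure in the absence of CPT (DMSO vehicle).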
HepG2 viability: counter-screen for TGF-b inhibitors: cytotoxicity in HepG2 cells; HepG2 CAGA-GFP viability, ATP luminescence, 18 h; Potency, µM (doses to about 46.1 µM), for the others: at the top dose activity change, negative = cytotoxicity, most hits filed as cytotoxic; AID 588856; 0.76% of 410,000 active; also: potency is read from the fitted curve at half-maximal effect
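CellTiter-Glo luminescence gave cytotoxicity after 18 hours at 37 degrees C. The cells were HepG2 CAGA-GFP in 1% FBS DMEM, stimulated with 500 pg/mL TGF-beta after compound addition. %Activity was normalised to no-cell wells (complete cell-killing) and DMSO (no toxicity), and curves were fitted and classified.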
IL-1B inflam inh: blocks inflammasome-driven IL-1 beta release. AID 743279. THP-1 LPS/ATP IL-1B secretion, AlphaLISA, 16 h; active compounds read low. activity change, % at 57.5 µM. 4.7% of 360,000 active; in the data active = activity change below about -50%; inconclusive = mostly about -30% to -49%; also: % is scaled to controls: 0 for no effect and ±100 for the full control effect
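Secreted IL-1B measured by AlphaLISA bead assay after 16 h compound exposure of THP-1 cells; compounds (final up to 57.5 uM) added 1 h before LPS (250 ng/mL) and ATP (1.25 mM) stimulation; lower signal means less secretion.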
TDP1 cell CPT: DT40-hTDP1 cell growth loss with CPT. chicken DT40 Tdp1-/-;hTDP1 cells + 20 nM CPT, ATP luminescence, 48 h. Potency, µM (titrated, usually from 46.2 µM), without a hit: at the top dose activity change, negative = growth inhibition, most hits filed as inhibitors. 12% of 420,000 active. AID 686979; also: potency is read from the fitted curve at half-maximal effect; % is scaled to controls: 0 for no effect and ±100 for the full control effect; nearly all actives have a fitted effect of over 55% in size
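Chicken DT40 Tdp1-/- cells complemented with human TDP1, 400 cells/well, exposed to compounds plus 20 nM camptothecin for at least 48 h at 37 C; viability read as ATP content by CellTiter-Glo luminescence.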
ASM inhibitor: human S-ASM enzyme inhibition; placental ASM, HMU-PC fluorogenic substrate, 60 min; Potency, µM (series often up to 57.5 µM), for inactives: at the highest dose activity change, negative = inhibition, most hits filed as inhibitors; 0.006% of 340,000 active; AID 504937; also: potency is read from the fitted curve at half-maximal effect
Target sequence (P17405 47-631 limits assumed): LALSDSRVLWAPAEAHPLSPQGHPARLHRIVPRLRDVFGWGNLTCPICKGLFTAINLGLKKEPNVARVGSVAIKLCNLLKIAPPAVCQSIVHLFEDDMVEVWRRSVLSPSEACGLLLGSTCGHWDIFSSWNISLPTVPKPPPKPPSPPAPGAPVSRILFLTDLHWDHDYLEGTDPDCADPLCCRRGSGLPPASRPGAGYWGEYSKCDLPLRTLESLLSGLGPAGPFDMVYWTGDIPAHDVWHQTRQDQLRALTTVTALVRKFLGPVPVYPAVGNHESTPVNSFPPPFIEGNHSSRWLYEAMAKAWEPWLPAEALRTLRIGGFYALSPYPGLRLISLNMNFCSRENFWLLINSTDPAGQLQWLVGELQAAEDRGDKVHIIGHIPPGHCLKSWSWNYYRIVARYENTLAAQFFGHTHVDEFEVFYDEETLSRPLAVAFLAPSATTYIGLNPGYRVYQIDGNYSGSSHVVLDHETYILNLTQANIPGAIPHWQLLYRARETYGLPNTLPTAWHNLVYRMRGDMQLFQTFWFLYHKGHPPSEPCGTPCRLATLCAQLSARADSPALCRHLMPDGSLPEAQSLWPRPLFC
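Human placenta-derived ASM enzyme was preincubated with compound for 10 minutes at room temperature, then given fluorogenic substrate HMU-PC0 (9 uM final) for 60 minutes at 37 °C; a pH 10 stop preceded fluorescence reading at Ex 386/Em 447 nm.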
TGFb SMAD3 inh: TGF-b pathway inhibition | 1.2% of 410,000 active | Potency, µM (top dose mostly 46.1 µM), for the others: at the highest dose activity, negative = inhibition, usual class: inhibitors | HepG2 CAGA-GFP TGF-b/SMAD3 reporter, GFP fluorescence, 18 h; TGF-beta stimulated, 500 pg/mL final; also: potency is read from the fitted curve at half-maximal effect; % is scaled to controls: 0 for no effect and ±100 for the full control effect; nearly all actives have a fitted effect of over 65% in size
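Per well, imaged GFP fluorescence of HEPG2 CAGA-GFP cells gives the signal; cells get compound, then TGF-beta (500 pg/mL final), 18 h at 37 degrees C; %Activity versus -TGF-beta and +DMSO controls.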
* hit, by the source's call. Unless noted, calls follow the shape of the dose curve; as a rule, active = well fitted curve in the direction sought with a large enough effect; inconclusive = small, poorly fitted or top-dose-only effect, or another doubt; inactive = no such curve, though single readings can be large; an effect the other way counts as inactive or inconclusive.

For NS(=O)(=O)c1ccc(CNC(=O)c2ccc(Br)o2)cc1 the results were TDP1 cell noCPT -13.4%, HepG2 viability 13.5%, IL-1B inflam inh -5.7, TDP1 cell CPT -1.0%, ASM inhibitor 2.2% and TGFb SMAD3 inh 1.9%.
`C[C@H](CO)N1C[C@H](C)[C@@H](CN(C)C(=O)Oc2ccccc2)OCc2cn(nn2)CCCC1=O` gave TDP1 cell noCPT -13.5%, HepG2 viability -5.3%, IL-1B inflam inh 8.0, TDP1 cell CPT -3.6% and TGFb SMAD3 inh 37.8%.
Screening COc1cc2c(cc1OC)C(C)N(C(=O)c1c(-c3ccccc3)noc1C)CC2 (stereo not drawn) returned TDP1 cell noCPT 13µM*, HepG2 viability -17.6%, IL-1B inflam inh 66.1, TDP1 cell CPT 18.4µM*, ASM inhibitor 1.4% and TGFb SMAD3 inh -7.7%.
NC(=S)N/N=C/c1ccc(-n2nncc2-c2ccc(Cl)cc2)cc1 was read as TDP1 cell noCPT inconclusive, HepG2 viability -33.0%, IL-1B inflam inh -70.2*, TDP1 cell CPT -8.3%, ASM inhibitor -4.4% and TGFb SMAD3 inh inconclusive.
O=C1C(Cl)=C(NS(=O)(=O)c2ccc([N+](=O)[O-])cc2)C(=O)c2ccccc21 was read as TDP1 cell noCPT 8.2µM*, HepG2 viability -190.9%, IL-1B inflam inh -102.4*, TDP1 cell CPT 10.3µM*, ASM inhibitor 9.2% and TGFb SMAD3 inh inconclusive.
`Cc1ccc(S(=O)(=O)N2CCN(c3nc(-c4ccc(C)s4)nc4ccccc34)CC2)cc1` gave TDP1 cell noCPT inconclusive and TDP1 cell CPT -29.6%.
`CCn1cc(/C=C(\NC(=O)c2ccccc2)C(=O)NCCCn2ccnc2)c2ccccc21` gave TDP1 cell noCPT -17.6%, HepG2 viability 0.6%, IL-1B inflam inh -22.7, TDP1 cell CPT -18.2% and TGFb SMAD3 inh -1.3%.
Screening Cc1ccc2nc(NC(=O)CSc3nccn3Cc3ccc(F)cc3)sc2c1 returned TDP1 cell noCPT 18.4µM*, HepG2 viability -25.9%, TDP1 cell CPT 16.4µM* and TGFb SMAD3 inh inconclusive.
Screening CCOc1ccc2nc(CN3CCN(Cc4ccsc4)C(CCO)C3)ccc2c1 (stereo not drawn) returned TDP1 cell noCPT 18.4µM*, HepG2 viability -21.5%, IL-1B inflam inh -5.8, TDP1 cell CPT inconclusive, ASM inhibitor -0.7% and TGFb SMAD3 inh inconclusive.
For Cc1ccc2cc(C#N)c(SCc3nnc(-c4ccccc4[N+](=O)[O-])o3)nc2c1 the results were TDP1 cell noCPT 20.6µM*, HepG2 viability -22.2%, IL-1B inflam inh -7.6, TDP1 cell CPT inconclusive, ASM inhibitor -4.0% and TGFb SMAD3 inh -22.6%.
For CCOc1cccc2sc(N(CCN(C)C)C(=O)c3ccc4c(c3)OCCO4)nc12 the results were TDP1 cell noCPT -28.6%, HepG2 viability -1.2%, IL-1B inflam inh 6.1, TDP1 cell CPT inconclusive, ASM inhibitor -2.5% and TGFb SMAD3 inh -7.4%.
Screening COc1cc(/C=C/C(=O)O)cc(S(=O)(=O)N2CCN(S(=O)(=O)c3ccc(Cl)cc3)CC2)c1OC returned TDP1 cell noCPT 2.2%, HepG2 viability -19.1%, IL-1B inflam inh 12.0, TDP1 cell CPT -3.0%, ASM inhibitor -0.1% and TGFb SMAD3 inh -0.6%.
